Here are results for 20 molecules from PubChem BioAssay (NCI).

About 83,000 compounds went through this panel and 20% of them were active in at least one assay; those are over-represented in the sample as a whole.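 Activity criterion: percent growth below 10, measured after cells in 96-well plates were exposed to a single compound concentration for 48 hours.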 A number with no mark means an inactive call. Active and inactive are the calls of the source.

Among the test systems are T-47D breast; MDA-MB-435 melanoma; SW-620 colon; MCF7 breast; HCT-116 colon; HCC-2998 colon; KM12 colon.
Common to all, as to experiment: NCI-60 one-dose screen, 48 h (100 = growth as untreated, 0 = no growth, -100 = all killed)
Holding throughout (settings): 10 µM unless noted

With `Cc1cccc(C)c1NC(=S)/N=C\c1c(O)[nH]c(=O)[nH]c1=O`, the growth in the experiment with T-47D breast was 104%; in the experiment with MDA-MB-435 melanoma it was 107%; in the experiment on SW-620 colon, 105%; with MCF7 breast it was 93.6%; with HCT-116 colon, 106%; in the experiment with HCC-2998 colon, 102%. The growth with KM12 colon is 103%.

In the case of `Cc1ccc(NC(=O)c2ccccc2Cl)cc1`, the growth was 112% with T-47D breast; 109% with MDA-MB-435 melanoma; 109% in the experiment with SW-620 colon; 99.4% in the experiment on MCF7 breast; 114% in the experiment on HCT-116 colon; 124% with HCC-2998 colon. In the experiment on KM12 colon, the growth was 105%.

Take `BrCc1cccc(C[P+](c2ccccc2)(c2ccccc2)c2ccccc2)c1`: the growth with T-47D breast is 28.2%; in the experiment on MDA-MB-435 melanoma it was 18%; with SW-620 colon, 25.4%; in the experiment with MCF7 breast, 53.3%; with HCT-116 colon it was 22.2%; in the experiment with HCC-2998 colon it was 33.1%. For the same molecule, the growth with KM12 colon was 30.2%.

As for `O=C(O)CCCCCNC(=O)OCc1ccccc1`, the growth with T-47D breast is 97.6%; with MDA-MB-435 melanoma it was 99.8%; in the experiment on SW-620 colon, 95.2%; in the experiment with MCF7 breast it was 93.6%; with HCT-116 colon it was 92.9%; in the experiment on HCC-2998 colon, 105%. Also, the growth with KM12 colon is 101%.

Take `C=COC(=O)CCOCC(CC)CCCC` (stereo not given): the growth in the experiment on T-47D breast was 95.9%; in the experiment on MDA-MB-435 melanoma it was 99.2%; in the experiment on SW-620 colon, 105%; in the experiment with MCF7 breast it was 96.3%; in the experiment on HCT-116 colon, 101%; with HCC-2998 colon it was 105%. In addition, in the experiment on KM12 colon, the growth was 99.9%.

Turning to `COc1ccc(C(=O)/C(=N/Nc2ccccc2)c2ccc(OC)cc2)cc1`, the growth in the experiment on T-47D breast was 87%; in the experiment with MDA-MB-435 melanoma, 94.1%; in the experiment with SW-620 colon, 93.5%; in the experiment on MCF7 breast, 95.2%; in the experiment with HCT-116 colon, 78.5%; in the experiment with HCC-2998 colon, 95.2%. For the same molecule, the growth in the experiment on KM12 colon is 90%.

In the case of `CC1CC2C3CCC4=CC(=O)CCC4(C)C3CCC2(C)C1(O)C(=O)CO` (stereo not given), the growth in the experiment with T-47D breast is 103%; in the experiment with MDA-MB-435 melanoma, 115%; with SW-620 colon it was 113%; in the experiment on MCF7 breast it was 99.8%; in the experiment with HCT-116 colon it was 109%; in the experiment with HCC-2998 colon it was 104%. Also, the growth with KM12 colon is 119%.

Consider `NS(=O)(=O)c1cc(=O)[nH]c(=O)[nH]1`, for which the growth is 113% in the experiment with T-47D breast; 105% in the experiment on MDA-MB-435 melanoma; 109% in the experiment on SW-620 colon; 101% in the experiment with MCF7 breast; 105% in the experiment on HCT-116 colon; 121% in the experiment with HCC-2998 colon. Besides, the growth in the experiment on KM12 colon was 104%.

`C=CC(=O)OC1CCC(C(C)(C)CC)CC1` (stereo not given): the growth in the experiment on T-47D breast was 112%; with MDA-MB-435 melanoma, 103%; in the experiment with SW-620 colon, 107%; in the experiment with MCF7 breast it was 96%; in the experiment on HCT-116 colon, 104%; with HCC-2998 colon it was 110%. Moreover, the growth with KM12 colon was 106%.

In the case of `Cc1nc(C)c(C(=O)O)cc1C(=O)O`, the growth in the experiment with T-47D breast was 122%; with MDA-MB-435 melanoma it was 110%; in the experiment with SW-620 colon, 109%; with MCF7 breast, 109%; in the experiment with HCT-116 colon, 111%; in the experiment with HCC-2998 colon it was 101%. In the experiment with KM12 colon, the growth was 117%.

Consider `S=C(Sc1ccc(Cl)cc1)Sc1ccc(Cl)cc1`, for which the growth with T-47D breast is -1.08% (active); in the experiment with MDA-MB-435 melanoma, 19.6%; with SW-620 colon, -68% (active); in the experiment with MCF7 breast, 24%; with HCT-116 colon it was -68.4% (active); with HCC-2998 colon, 24.1%. In the experiment with KM12 colon, the growth is 41%.

Take `O=Cc1ccc(Cl)c(Cl)c1`: the growth was 115% with T-47D breast; 110% in the experiment on MDA-MB-435 melanoma; 118% with SW-620 colon; 98.4% in the experiment on MCF7 breast; 107% with HCT-116 colon; 97.2% in the experiment on HCC-2998 colon. Also, the growth in the experiment on KM12 colon is 113%.

As for `CC(=O)OCC1CCC(COC(C)=O)CC1` (stereo not given), the growth with T-47D breast was 93%; in the experiment on MDA-MB-435 melanoma, 103%; with SW-620 colon it was 109%; in the experiment on MCF7 breast, 90.9%; with HCT-116 colon, 103%; with HCC-2998 colon, 91.5%. The growth with KM12 colon was 99.2%.

With `CC(C)N(C(=O)c1ccccc1)C(C)C`, the growth in the experiment with T-47D breast is 99.5%; with MDA-MB-435 melanoma, 107%; in the experiment on SW-620 colon, 104%; with MCF7 breast, 97.8%; in the experiment with HCT-116 colon it was 104%; with HCC-2998 colon it was 98.3%. Further, the growth with KM12 colon was 111%.

As for `NC(CO)(CO)c1ccccc1`, the growth in the experiment with T-47D breast was 99.7%; in the experiment on MDA-MB-435 melanoma it was 98.4%; in the experiment with SW-620 colon, 96.9%; with MCF7 breast, 95.9%; in the experiment with HCT-116 colon, 101%; in the experiment with HCC-2998 colon it was 110%. Also, the growth in the experiment with KM12 colon was 94.5%.

`CCOc1ccc(C(=O)NCC(C)C)cc1`: the growth in the experiment on T-47D breast is 89.1%; in the experiment on MDA-MB-435 melanoma, 96.8%; in the experiment on SW-620 colon, 91.7%; in the experiment on MCF7 breast, 93.5%; in the experiment on HCT-116 colon, 101%; with HCC-2998 colon, 114%. Further, in the experiment on KM12 colon, the growth was 101%.

For `CC(CCC#N)(CCC#N)C(=O)c1ccccc1`, the growth with T-47D breast was 93.8%; in the experiment on MDA-MB-435 melanoma it was 107%; in the experiment on SW-620 colon, 103%; in the experiment with MCF7 breast, 95.9%; in the experiment on HCT-116 colon it was 112%; in the experiment on HCC-2998 colon, 101%. Also, the growth in the experiment with KM12 colon was 108%.

`Clc1ccc(/C=C/c2ccccn2)cc1`: the growth with T-47D breast was 44.1%; with MDA-MB-435 melanoma, 105%; in the experiment with SW-620 colon it was 84.2%; in the experiment with MCF7 breast, 25.9%; in the experiment with HCT-116 colon it was 81.6%; in the experiment on HCC-2998 colon, 111%. In addition, in the experiment on KM12 colon, the growth was 89.8%.

With `O=C(O)Cc1ccccn1`, the growth in the experiment on T-47D breast is 110%; in the experiment on MDA-MB-435 melanoma, 104%; in the experiment on SW-620 colon it was 105%; in the experiment on MCF7 breast, 100%; in the experiment with HCT-116 colon, 104%; in the experiment with HCC-2998 colon, 111%. Besides, the growth with KM12 colon is 104%.

For the molecule `O=[N+]([O-])c1ccc2[nH]c(=S)n(/C=C(/c3ccc(Cl)cc3Cl)S(=O)(=O)Cc3ccc(Cl)cc3Cl)c2c1`, the growth in the experiment with T-47D breast is 90.2%; in the experiment with MDA-MB-435 melanoma, 103%; in the experiment with SW-620 colon it was 114%; with MCF7 breast it was 87.8%; with HCT-116 colon, 82.8%; in the experiment on HCC-2998 colon, 105%. For the same molecule, the growth in the experiment with KM12 colon is 108%.
